The list is not random: actives were taken first. Their share in the collection is about 2.2%.
PvdQ acylase: P. aeruginosa PvdQ acylase inhibition | purified PvdQ acylase, fluorescence plate reader | inhibition, % at 10 µM | actives 0.063% (n = 340,000); in the data active means inhibition above about 30%, passing the limit was not always enough; inconclusive means no clear call, values can overlap the other calls
DENV2 CPE rescue: protects cells from dengue virus 2 cytopathic effect; DENV2-infected cells, cytopathic effect rescue, plate reader; CPE inhibition, % at 9.99 µM; actives 1.7% (n = 350,000); AID 651640; in the data active means CPE inhibition above about 20%, passing the limit was not always enough; inconclusive means no clear call, values can overlap the other calls; tested in BHK-21 cells
miR-122 sensor: blocks miR-122 activity in Huh7 sensor cells | Huh7 miR-122 Renilla luciferase sensor, 48 h; neutral wells = 0, positive control = 100 | activation (reporter increase), % at 12.5 µM | actives 0.3% (n = 340,000);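 active means mean replicate activation score at least 90 and every replicate individually at or above 90; inconclusive means only one of the two criteria met; inactive means neither criterion met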;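 further: higher luciferase means less miR-122 activity so hits act as miR-122 inhibitors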
C2C12 statin: protects C2C12 myotubes from simvastatin toxicity | rescue of ATP level, % at 7.49 µM | ATP luminescence, 48 h; scaled: DMSO 0, geranylgeraniol control 100 | AID 602340 | actives 0.78% (n = 330,000);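 active means mean ATP rescue above about 67%, or every replicate alone reaching that limit, limit read from the data, passing the limit was not always enough; inconclusive means no clear call, values can overlap the other calls; inactive means mean under the limit and some replicate under it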;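 further: myotubes were challenged with 10 µM simvastatin during compound exposure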
PGC1a acetyl inh: PGC1a acetylation modulation, inhibitor mode | U2OS PGC1a acetylation, AlphaScreen anti-acetyl-lysine; with virally co-expressed GCN5 acetyltransferase | inhibition, % at 15.6 µM | actives 0.17% (n = 350,000) | AID 651687;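 active means every replicate shows inhibition of at least 40%; inconclusive means mean inhibition at least 40% but some replicate below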
Hits are given with their value; – = inactive; ? = inconclusive; · = no result shown; ! = not confirmed by another sample; [ ] = another dose, or the depositor's remark.

SMILES | PvdQ acylase | DENV2 CPE rescue | miR-122 sensor | C2C12 statin | PGC1a acetyl inh
COc1ccc(-n2c(SCC(=O)N3CCCCC3)nc(O)cc2=O)cc1 | – | · | – | 120 | –
CN(C)C(=O)c1cccc(-c2ccccc2[C@H]2[C@@H](CO)N(C(=O)C3CC3)[C@H]2C#N)c1 | · | – | · | · | –
O=C(CCc1nc2ccccc2c(=O)[nH]1)N1CCCc2ccccc21 | – | 53.5 | – | – | –
C[C@H](CO)N1C[C@H](C)[C@@H](CN(C)CC2CCOCC2)Oc2ncc(Br)cc2C1=O | · | – | – | – | 88.9!
C[C@H]1CCCCO[C@H](CN(C)C(=O)Nc2ccc(C(F)(F)F)cc2)[C@@H](C)CN([C@@H](C)CO)C(=O)c2cc(NS(=O)(=O)c3ccc(F)cc3)ccc2O1 | · | – | – | · | –
Cc1ccc(Sc2cc(NCCCO)c([N+](=O)[O-])c3nonc23)cc1 | – | – | – | 102 | –
CCCN1C[C@@H](C)[C@@H](OC)CN(C)C(=O)c2cc(NC(=O)C3CCOCC3)ccc2OC[C@H]1C | · | 26.2 | – | – | –
CC(=O)N1[C@H](CNC(=O)C2CC2)[C@H](c2ccc(-c3cccc(F)c3)cc2)[C@@H]1CO | · | 28 | – | – | –
O=C1CN(S(=O)(=O)Cc2ccccc2)C[C@H]2[C@@H](c3ccc(C#CCC4CCCC4)cc3)[C@@H](CO)N12 | · | ? | · | · | –
O=C(N[C@H]1CC[C@H](CCNS(=O)(=O)c2ccc(F)cc2)O[C@@H]1CO)C1CCCC1 | · | 32 | – | – | –
CNC[C@H]1Oc2c(NC(=O)Nc3ccc(F)cc3)cccc2C(=O)N([C@@H](C)CO)C[C@@H]1C | · | ? | – | – | –
CCCCCC(=O)N1C[C@H](n2cc(-c3ccc(F)cc3)nn2)[C@@H](O)C[C@@H]1c1ccc(C)cc1 | · | – | – | – | 67
C[C@H]1CN([C@@H](C)CO)C(=O)c2cc(NS(=O)(=O)c3cccs3)ccc2O[C@@H]1CN(C)C(=O)NC1CCCCC1 | · | – | – | – | –
COc1ccc(C(=O)Nc2ccc(S(=O)(=O)NCc3ccco3)cc2)cc1OC | – | · | 176 | – | –
C[C@H](CO)N1C[C@H](C)[C@@H](CN(C)C(=O)Nc2ccc(F)cc2)Oc2ccc(NC(=O)Nc3ccccc3)cc2C1=O | · | – | – | – | –
CC1(Cc2cccc(F)c2)C(=O)Nc2ccc(S(=O)(=O)NC3CCCCC3)cc21 (centres undefined) | · | – | – | 164 | –
COc1ccc(S(=O)(=O)N2CCCCCC2)cc1NC(=O)Cc1cccc(C(F)(F)F)c1 | · | 111 | – | – | –
Cc1ccc(F)cc1C(=O)N1CCCCC1c1cc(C(=O)NC(C)C)no1 (centres undefined) | · | 56 | – | – | –
CC#C[C@@H](CC)c1ccc2ccn(C)c2c1 | – | 58 | · | – | ·
NC(=O)COC(=O)C(Cc1ccccc1)NS(=O)(=O)c1ccccc1F (centres undefined) | – | · | – | 109 | –
CNC[C@H]1Oc2ccc(NC(=O)C3CCCCC3)cc2C(=O)N([C@@H](C)CO)C[C@H]1C | · | – | – | – | –
C[C@@H]1CCCCO[C@H](CN(C)Cc2ccc(C(=O)O)cc2)[C@H](C)CN([C@@H](C)CO)C(=O)c2cc(NC(=O)c3ccncc3)ccc2O1 | · | 32.1 | – | · | –
C[C@H](CO)N1C[C@H](C)[C@H](CN(C)C)Oc2ccc(NC(=O)Nc3ccccc3)cc2C1=O | · | – | – | – | –
O=C(NC[C@@H]1[C@@H](c2ccccc2)[C@@H](CO)N1CC1CCCC1)c1cccnc1 | · | 39 | – | – | –
Cc1noc(C)c1NC(=O)Nc1cccc2c1O[C@H](CN(C)Cc1ccc(-c3ccccc3)cc1)[C@H](C)CN([C@H](C)CO)C2=O | · | ? | – | – | –
CCCNC(=O)[C@@H]1[C@@H](CO)[C@@H]2Cn3c(ccc(-c4ccccc4F)c3=O)[C@H]1N2C(C)=O | · | – | · | – | ·
COc1ccc(S(=O)(=O)N2CCCCC2c2cc(C(=O)Nc3ccccc3)no2)cc1 (centres undefined) | · | 33 | – | – | –
CCCNC(=O)Nc1ccc2c(c1)C(=O)N(C)C[C@@H](OC)[C@@H](C)CN(CCC(F)(F)F)[C@@H](C)CO2 | · | · | – | – | –
